LASV entry inh – qHTS for Inhibitors of binding or entry into cells for Lassa Virus; Lassa virus pseudotype entry inhibition, cell reporter; Potency, µM (top dose mostly 37.9 µM), for inactives: at the highest dose activity change, negative = inhibition, actives largely listed as inhibitors; 300,000 tested, 1.2% active; AID 540256, 2011; calls by dose curve; tested in HEK293 cells; further: potency means the concentration at half of the fitted maximal effect; on the % scale 0 is the no-effect control and ±100 the full control effect; nearly all actives have a fitted effect of over 50% in size
Cycloheximide cs – Cycloheximide Counterscreen for Small Molecule Inhibitors of Shiga Toxin; cell reporter, cycloheximide protein synthesis inhibition counterscreen; max response, %; 300,000 tested, 12% active; AID 2314, 2010; in the data active means max response mostly above about 13%, no sharp cut-off; inactive means mostly below about 14%; further: read at 38.3 µM for the half of the compounds with a filed dose; 0% is about no effect
Shiga inhibitor – A qHTS for Small Molecule Inhibitors of Shiga Toxin. Vero cells, Shiga toxin protein synthesis inhibition reporter. inhibition, % at 38.7 µM. 290,000 tested, 9.2% active. AID 2315, 2010; in the data active means inhibition mostly above about 28%, no sharp cut-off; inactive means mostly below about 43%; further: 0% is about no effect
MARV entry inh – qHTS for inhibitors of binding or entry into cells for Marburg Virus; Marburg virus pseudotyped entry inhibition, cell reporter; Potency, µM (doses to about 37.8 µM), for the others: at the top dose activity change, negative = inhibition, usual class: inhibitors; 300,000 tested, 1.8% active; AID 540276, 2011; calls by dose curve; tested in HEK293 cells; further: potency means the concentration at half of the fitted maximal effect; on the % scale 0 is the no-effect control and ±100 the full control effect
Pf growth 48h – Primary qHTS for delayed death inhibitors of the malarial parasite plastid, 48 hour incubation; P. falciparum luciferase growth in erythrocytes, 48 h; 310,000 tested, 5.9% active; Potency, µM (highest dose often 28.7 µM), inactives show at the top dose activity change, negative = inhibition, usual class: inhibitors; further: potency means the concentration at half of the fitted maximal effect; on the % scale 0 is the no-effect control and ±100 the full control effect
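Erythrocytes infected with P. falciparum carrying an integrated firefly luciferase reporter (2% hematocrit, 0.1% parasitemia final) were exposed to compounds in RPMI 1640 with 0.5% Albumax at 37 C, 5% CO2. Growth inhibition was scored as reduced luminescence.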
Pf growth 96h – Primary qHTS for delayed death inhibitors of the malarial parasite plastid, 96 hour incubation. Potency, µM (top dose mostly 28.7 µM), without a hit: top-dose activity change, negative = inhibition, most hits filed as inhibitors. 320,000 tested, 6.9% active. P. falciparum luciferase reporter growth, 96 h; further: potency means the concentration at half of the fitted maximal effect; on the % scale 0 is the no-effect control and ±100 the full control effect
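Infected RBCs, 2% Hct / 0.05% parasitemia final; luciferase-reporter P. falciparum; cpd 96 h, 37 C, 5% CO2; luciferase detection reagent; luminescence.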
Numbers without * were called inactive; u = inconclusive; x = no result given; + = active, no number; ! = a repeat was not active; [ ] = remark or other dose. Shown are actives, neighbours in structure and some others; about 19% of the full set was active somewhere. Unless noted, the call rests on the fitted dose curve; in most records, active means well fitted inhibition curve with a large enough effect; inconclusive means small, poorly fitted or top-dose-only effect, or another doubt; inactive means no such curve, though single readings can be large or run the other way.

SMILES | LASV entry inh | Cycloheximide cs | Shiga inhibitor | MARV entry inh | Pf growth 48h | Pf growth 96h
N/C(=N\OC(=O)C1CCCCC1)c1cccc(Br)c1 | -7%[46.1 µM] | -3 | -7 | u | -16% | 4%
c1csc(CNc2ccc3c(c2)OCCO3)c1 | u | 111* | 93* | 1µM* | 222% | 125%
COc1ccc(-c2nnn(CC(=O)N3CCOCC3)n2)cc1 | 9%[14.3 µM] | -2 | -7 | 4% | x | 23%
CC1CC(C)CN(C(=O)COC(=O)CCCN2C(=O)c3cccc4cccc(c34)C2=O)C1 (stereo unspecified) | 14% | -4 | -22 | 1% | -7% | 6%
CCOC(=O)CSc1nc(C)c2ccccc2n1 | 13% | 11* | 67 | -3% | 14% | x
C=CCC1Cc2c(Br)cccc2C(CC=C)N1 (stereo unspecified) | x | -1 | 24 | x | u | u
Cc1ccccc1NS(=O)(=O)c1ccc(OCCNS(C)(=O)=O)cc1 | -12% | 8 | -4 | 6% | 25% | 46%
N#Cc1ccc(/C=N/NC(=O)c2ccccc2F)cc1 | 11% | 12 | 13 | 18% | 140% | 96%
COc1cc([N+](=O)[O-])ccc1NC(=O)CSc1nc2ccccc2n1-c1ccccc1 | -1% | 1 | -3 | 4% | 8.3µM* | 10µM*
CN(CC(=O)Nc1ccccc1Br)C(=O)CCC1CCCC1 | 18% | 57* | 45* | 14% | 15% | u
Cc1ccc(CCNC(=O)c2coc3nc4ccccc4nc23)cc1 | u | 1 | 14 | -3% | -21% | 2.6µM*
COc1ccc(C)cc1NC(=O)c1ccoc1C | 11% | -3 | 13 | 15% | 2% | x
Cn1c(CSCCOc2ccccc2)n[nH]c1=S | 0%[46.1 µM] | -1 | 6 | 16%[46.1 µM] | 4% | -22%
CCN=c1scc(-c2ccc3c(c2)NC(=O)CO3)n1N=C1CCCC1 | u | -1 | -12 | 4µM* | u | u
Cc1ccc2nc(-c3ccccc3N)[nH]c2c1 | u | 41* | 70 | u | 131% | 29%
COc1cccc(CNc2ccc3c(c2)ncn3C(C)C)c1OC | x | 44* | 162* | x | x | 0%
OC1C2CN3CCN(C2)CC1(Cc1ccccc1)C3 (stereo unspecified) | 11% | -3 | -8 | 16% | 23% | u
CC1(OC(=O)CCc2ccccc2)C(=O)C=C2C=C3CCCN3C=C2C1=O (stereo unspecified) | x | -2 | 20 | x | 53% | 51%
Nc1cccc(-c2nc3ccccc3s2)c1 | -14% | 31* | 69* | u | x | 433%
O=C(CCc1nc2ccccc2[nH]1)NCc1ccc2c(c1)OCO2 | 1% | -1 | -2 | 14% | 8% | -14%
O=C(CSc1nnc2c(n1)[nH]c1ccccc12)OCc1ccccc1 | 2% | -2 | -7 | 9% | 15µM* | u
CC(C)C(OC(=O)C1=Cc2ccccc2OC1)C(=O)NC1CCCC1 (stereo unspecified) | 17% | -5 | -3 | u | 16% | 32%
CC(=O)c1ccc(NC(=O)c2ccccc2Sc2ncnc3sc(C)c(C)c23)cc1 | u | 17* | + | u | u | u
c1ccc(CSc2nnc(-c3cccs3)o2)cc1 | u | 46* | 101* | u | 114% | u
Cc1cc(C(=O)N/N=C/c2cccc([N+](=O)[O-])c2O)n[nH]1 | 22% | 18* | 20 | 6% | -9% | 3%
SMILES | LASV entry inh | Cycloheximide cs | Shiga inhibitor | MARV entry inh | Pf growth 48h | Pf growth 96h
O=C(Nc1ccccc1Br)c1cc(=O)c2ccccc2o1 | 3%[46.1 µM] | 23 | 99* | u | 121% | 165%
Cc1cc(-c2ccc(C)c(S(=O)(=O)NCC3CCN(Cc4cccc(F)c4)CC3)c2)on1 | x | -1 | 8 | x | 9.3µM* | u
Cc1cccc(N/C(N)=N/c2nc(C)cc(C)n2)c1 | 0% | -2 | -10 | u | -28% | -13%
Cc1ccc(NC(=S)N(CCN(C)C)Cc2cccs2)cc1 | 4%[46.1 µM] | 13 | -16 | u | -11% | u
CC(C)c1nc(SCC(=O)c2ccc(F)cc2)c2ccccc2n1 | x | 20* | 31 | x | u | -34%
COc1ccc2nc(SCC(=O)Nc3ccc4[nH]c(=O)[nH]c4c3)[nH]c2c1 | x | x | x | x | -1% | -8%
CC1(C(=O)Nc2nnc(SCc3ccccc3)s2)Cc2ccccc2C(=O)O1 (stereo unspecified) | 3% | 14 | -6 | 7% | x | u
O=C(CSc1nc2ccccc2o1)NCc1ccc2c(c1)OCO2 | x | 15* | 27* | x | 75% | -14%
Cc1ccc2[nH]c(=O)c(CN(CCc3ccccc3)C(c3nnnn3Cc3ccco3)C(C)C)cc2c1 (stereo unspecified) | 7% | 15 | 40* | u | 3.3µM* | u
OC(C#CCN1CCOCC1)c1cccs1 (stereo unspecified) | 4% | 37* | -6 | 3% | 12% | 19%[5.75 µM]
CN1CC(C(=O)O)Cc2c1ccc1ccccc21 (stereo unspecified) | 21%[46.1 µM] | 14 | 19 | u | u | 40%
Cc1ccc2nc(/C=C/c3cccc(F)c3)ccc2c1 | u | 65* | 90* | u | 254% | 287%
COc1ccc(Nc2nc3[nH]c(=O)cc(O)c3s2)cc1 | u | 11 | 0 | u | u | u
O=C(Nc1ccc([N+](=O)[O-])cc1)c1ccc(S(=O)(=O)N2CCCC2)cc1 | u | -2 | -6 | -8%[46.1 µM] | u | 12µM*
COc1ccccc1CNC(=O)Cn1cccc1 | -1% | -2 | -1 | -1% | -7% | 23%
Cc1cc(C)c(C)c(OCCNCc2ccccc2)c1 | u | -1 | -1 | u | -20% | 12µM*
COc1ccc(N2CC(C(=O)Nc3nnc(SCCC4OCCO4)s3)CC2=O)cc1 (stereo unspecified) | x | 0 | -5 | x | u | 13µM*
Cc1ccc(-c2csc(=Nc3cccnc3)n2CCCn2ccnc2)cc1C | u | -3 | -18 | u | 10µM* | 3.7µM*
Cc1ccc(NC(=O)C2COc3ccccc3O2)c(C)c1 (stereo unspecified) | -1% | 23* | x | u | 37% | 2%
COc1ccc(-c2nc(=S)[nH][nH]2)cc1OC | x | -2 | 16 | x | 9% | 14%
COc1ccc(-c2ccc(SCC(=O)NCC3CCCO3)nn2)cc1OC (stereo unspecified) | -11% | 21* | 7 | 8% | 28% | 119%
CCCn1c(=N)c(C(=O)NCc2ccco2)cc2c(=O)n3cc(C)ccc3nc21 | -16%[46.1 µM] | x | x | -19%[46.1 µM] | x | x
Cc1ccc(C(=O)N=c2sccn2C)cc1S(=O)(=O)N1CCOCC1 | 14% | x | x | -9% | 71% | -21%
